Reference: PubChem BioAssay (NCI)
The panel holds about 83,000 compounds, 20% with a hit somewhere; the sample as a whole holds those more often.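 Treatment: one concentration, 48 hours, 96-well format. Scoring: percent growth, with anything below 10 considered active.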 Unmarked numbers belong to inactive results. Active and inactive are the calls of the source.

What was measured:
Test in all cases: NCI-60 one-dose screen, 48 h (100 = growth as untreated, 0 = no growth, -100 = all killed)
Settings in all cases: 10 µM unless noted
T-47D breast = tested on: T-47D breast
BT-549 breast = tested on: BT-549 breast
MDA-MB-435 melanoma = tested on: MDA-MB-435 melanoma
MCF7 breast = tested on: MCF7 breast
HCT-116 colon = tested on: HCT-116 colon
HCC-2998 colon = tested on: HCC-2998 colon
KM12 colon = tested on: KM12 colon
SW-620 colon = tested on: SW-620 colon

## CCOC(=O)c1c(C)nc2c(c1N)CC(=O)N2Cc1ccc(F)cc1
T-47D breast
  growth: 73.2%
BT-549 breast
  growth: 72.5%
MDA-MB-435 melanoma
  growth: 99.8%
MCF7 breast
  growth: 96.1%
HCT-116 colon
  growth: 87.6%
HCC-2998 colon
  growth: 103%
KM12 colon
  growth: 97.7%

## CCCCOc1nc2c(C)cccc2cc1-c1cc(-c2ccc(Cl)cc2)nc(-c2ccc(Cl)cc2)c1
T-47D breast
  growth: 99%
BT-549 breast
  growth: 101%
MDA-MB-435 melanoma
  growth: 102%
MCF7 breast
  growth: 96.9%
HCT-116 colon
  growth: 99.5%
HCC-2998 colon
  growth: 108%
KM12 colon
  growth: 97.7%

## CNC(=O)c1cc(-n2ccc3cc(NC(=O)c4ccc(N5CCOCC5)c(C(F)(F)F)c4)ccc32)ccn1
T-47D breast
  growth: 25.8%
BT-549 breast
  growth: 43.8%
MDA-MB-435 melanoma
  growth: 76.4%
MCF7 breast
  growth: 60.6%
HCT-116 colon
  growth: 38.7%
HCC-2998 colon
  growth: 63.8%
KM12 colon
  growth: 17.7%

## CCc1ccc(Oc2c(-c3ccc(OCc4ccc(Cl)cc4)cc3O)n[nH]c2C(F)(F)F)cc1
T-47D breast
  growth: -2.85% (active)
BT-549 breast
  growth: 34.7%
MDA-MB-435 melanoma
  growth: 7.72% (active)
MCF7 breast
  growth: 4.9% (active)
HCT-116 colon
  growth: -5.05% (active)
HCC-2998 colon
  growth: 62.2%
KM12 colon
  growth: 19.5%

## COc1ccc(NC2=C(Br)C(=O)C(C)=C(C)C2=O)cc1
T-47D breast
  growth: -33.9% (active)
BT-549 breast
  growth: 101%
SW-620 colon
  growth: 98.9%
MCF7 breast
  growth: 63.5%
HCT-116 colon
  growth: 14.1%
HCC-2998 colon
  growth: 99.6%
KM12 colon
  growth: 94.8%

## Cc1nn(-c2ccccc2)c(-n2ccnc2)c1/C=N/Nc1nc(-c2ccc(Cl)c(Cl)c2)cs1
T-47D breast
  growth: 28.7%
BT-549 breast
  growth: 71.5%
MDA-MB-435 melanoma
  growth: 66.2%
MCF7 breast
  growth: 17.1%
HCT-116 colon
  growth: 0.896% (active)
HCC-2998 colon
  growth: 63.5%
KM12 colon
  growth: 66.7%

## OC(c1ccccc1)C(NC(Cc1ccccc1)c1ccccc1)c1ccccc1 (centres undefined)
T-47D breast
  growth: 73.6%
BT-549 breast
  growth: 91.4%
MDA-MB-435 melanoma
  growth: 97.9%
MCF7 breast
  growth: 104%
HCT-116 colon
  growth: 77.1%
HCC-2998 colon
  growth: 96.1%
KM12 colon
  growth: 89.1%

## COc1cccc(-c2nc(-c3ccc(NC(=O)C(C)C)cc3)[nH]c2-c2ccnc(Br)c2)c1
T-47D breast
  growth: 0.829% (active)
BT-549 breast
  growth: 56.9%
SW-620 colon
  growth: 42.2%
MCF7 breast
  growth: 12.3%
HCT-116 colon
  growth: 34%
HCC-2998 colon
  growth: 45.7%
KM12 colon
  growth: 36.4%

## O=c1c2cc(F)ccc2sc2c(NCCCNCCO)nc3ccccc3c12
T-47D breast
  growth: 22.9%
BT-549 breast
  growth: 66.2%
MDA-MB-435 melanoma
  growth: -82.5% (active)
MCF7 breast
  growth: -51.2% (active)
HCT-116 colon
  growth: -94.1% (active)
HCC-2998 colon
  growth: -90.8% (active)
KM12 colon
  growth: -77% (active)

## Nc1nc(-c2cccc3ccccc23)cc2ccccc12
T-47D breast
  growth: 43.7%
BT-549 breast
  growth: 39.2%
MDA-MB-435 melanoma
  growth: -64.8% (active)
MCF7 breast
  growth: 7.69% (active)
HCT-116 colon
  growth: 10.8%
HCC-2998 colon
  growth: -5.78% (active)
KM12 colon
  growth: 5.93% (active)

## COc1ccccc1/C=C1\Oc2cc(OCCN3CCC(Cc4ccccc4)CC3)ccc2C1=O
T-47D breast
  growth: 85.8%
BT-549 breast
  growth: 85.4%
MDA-MB-435 melanoma
  growth: 91.1%
MCF7 breast
  growth: 80.1%
HCT-116 colon
  growth: 73.9%
HCC-2998 colon
  growth: 37.9%
KM12 colon
  growth: 91.7%

## Oc1ccc(-c2nc3ccc4[nH]ncc4c3c3c2CCCC3)c2cccnc12
T-47D breast
  growth: 15.1%
BT-549 breast
  growth: -12.9% (active)
MDA-MB-435 melanoma
  growth: -7.42% (active)
MCF7 breast
  growth: 2.05% (active)
HCT-116 colon
  growth: 2.74% (active)
HCC-2998 colon
  growth: 5.08% (active)
KM12 colon
  growth: 2.51% (active)

## COc1ccc(OC)c(/C=C/c2nnc(Nc3ccccc3)o2)c1
T-47D breast
  growth: 80.4%
BT-549 breast
  growth: 97.1%
MDA-MB-435 melanoma
  growth: 89.1%
MCF7 breast
  growth: 98.3%
HCT-116 colon
  growth: 103%
HCC-2998 colon
  growth: 102%
KM12 colon
  growth: 89%

## CCOC(=O)c1c(C)oc2ncnc(N3CCN(C(=O)COc4ccc(C(C)(C)C)cc4)CC3)c12
T-47D breast
  growth: 47.7%
BT-549 breast
  growth: 54.3%
MDA-MB-435 melanoma
  growth: 99.8%
MCF7 breast
  growth: 83%
HCT-116 colon
  growth: 75.2%
HCC-2998 colon
  growth: 104%
KM12 colon
  growth: 89.9%

## COc1ccc(/C=C(\C#N)n2nnc3c(F)cccc32)cc1
T-47D breast
  growth: 16.1%
BT-549 breast
  growth: 45.4%
MDA-MB-435 melanoma
  growth: -78.4% (active)
MCF7 breast
  growth: 18.8%
HCT-116 colon
  growth: 8.75% (active)
HCC-2998 colon
  growth: 1.33% (active)
KM12 colon
  growth: 7.96% (active)

## Nc1nc2ccccc2c2c(=O)c3cc(F)ccc3sc12
T-47D breast
  growth: 84.3%
BT-549 breast
  growth: 106%
MDA-MB-435 melanoma
  growth: 98.6%
MCF7 breast
  growth: 34.4%
HCT-116 colon
  growth: 99.4%
HCC-2998 colon
  growth: 96.6%
KM12 colon
  growth: 99%

## COc1ccc(-c2[nH]c3ccc(OC)cc3c2/C=C(\C#N)S(=O)(=O)c2ccccc2)cc1
T-47D breast
  growth: 34.4%
BT-549 breast
  growth: 46.6%
MDA-MB-435 melanoma
  growth: 1.86% (active)
MCF7 breast
  growth: 7.23% (active)
HCT-116 colon
  growth: 19.4%
HCC-2998 colon
  growth: -19.7% (active)
KM12 colon
  growth: 10.8%
